The panel holds about 83,000 compounds, 20% with a hit somewhere; the sample as a whole holds those more often.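 Values shown are percent growth following 48 h exposure of cells in 96-well plates to a single concentration of compound; below 10 was considered active.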 A number with no mark means an inactive call. Activity calls are given as the source filed them.
Each compound was assayed on MCF7 breast (assay: NCI-60 one-dose screen, 48 h (100 = growth as untreated, 0 = no growth, -100 = all killed)). Settings: 10 µM unless noted.

Structure (SMILES)	growth
COc1cccc(C2C3=C(COC3=O)N(CCO)c3cc4c(cc32)OCCO4)c1 (stereo not given)	13.1%
CCN=c1sc2c(n1NC(=O)c1cc3ccc1CCc1ccc(cc1)CC3)C(=O)c1ccccc1C2=O	-63.1% (active)
COc1cccc(/C=C/C(=O)/C=C(/C=C/c2cccc(OC)c2OC)OB(F)F)c1OC	26.8%
COc1ccc(Nc2nccc(Nc3ccc4[nH]ncc4c3)n2)cc1	13.3%
O=c1n(C2OC(CO)C(O)C2O)ccc2nccn12 (stereo not given)	94.1%
C=CCn1c(SCC(=O)Nc2ccc(C(=O)/C=C/c3ccc(Cl)cc3)cc2)nnc1-c1ccc(Cl)c(Cl)c1	19.7%
NCCNc1ccc([N+](=O)[O-])cc1	101%
O=C1CC2C=CCN2C=C1NC(=O)c1ccccc1 (stereo not given)	101%
O=C(/C=C/c1ccc(Cl)cc1)c1ccc(Nc2ccnc3cc(Cl)ccc23)cc1	78.6%
COc1cccc(-c2nn(-c3ccccc3)cc2-c2ccnc(-c3cccnc3)c2)c1	87.1%
Cc1nc2sc(C(=O)Nc3ccccc3)c(N)c2cc1C(O)c1ccccc1 (stereo not given)	17%
COC(=O)c1c(C(=O)OC)c2ccc3c4ncccc4ccc3n2c1C(=O)c1ccc(C)cc1	86.2%
CN1CCN(Cc2ccc(NC(=O)c3cncc(C#Cc4c(N)ncc5ccccc45)c3)cc2C(F)(F)F)CC1	-70.8% (active)
O=C(NCCN1CCOCC1)c1cncnc1Nc1ccc2c(ccn2Cc2ccccn2)c1	97.8%
CCCCCCCCOC(=O)c1c(C)[nH]c(/C=C2\N=C(c3ccc[nH]3)C=C2OC)c1C	-58.1% (active)
COc1ccc(Nc2nc(Nc3cc(C)[nH]n3)c3cc(OC)c(OC)cc3n2)cc1	-71.4% [20 µM] (active)
O=C1c2c(c3c4cccnc4[nH]c3c3ccc4ccccc4c23)C(=O)N1O	20.8%
CCOC(=O)c1c2c(n3ccc(NC(=O)CCN4CCCC4)cc13)C(=O)c1ncccc1C2=O	-66.6% (active)
COC(=O)c1c(C)nc(C)c2c1C(=O)C(Br)=C(NCCN1CCOCC1)C2=O	82.3%
CCN1C(=O)N(CC)C2C1NC(=S)N2/N=C/C=C/c1ccccc1 (stereo not given)	13.8%

Structure (SMILES)	growth
COCCNC(=O)Cc1cc(-c2ccc(Cl)cc2)n(-c2ccccc2)c1C	88.6%
Cc1nn(C)c2ncnc(Nc3ccccc3Br)c12	95.6%
CCOC(=O)c1cnc2sc(-c3ccc(OC)cc3)nc2c1Cl	88%
C=C(CNCCO)[C@@H]1CC[C@]2(CO)CC[C@]3(C)[C@H](CC[C@@H]4[C@@]5(C)CCC(NCCO)C(C)(C)[C@@H]5CC[C@]43C)[C@@H]12 (stereo not given in full)	47.4%
O=C1c2c(c3c4cc(F)ccc4oc3c3[nH]c4ccccc4c23)C(=O)N1O	17.3%
Cc1nn(-c2ccccc2)c(Oc2ccccc2)c1/C=N/NC(=O)Cn1c(=O)sc2ccccc21	25.4%
O=S(=O)(Nc1ccc(Br)cc1)c1ccc(-c2cnc(C3CC3)o2)cc1	16.1%
O=C1c2ccccc2C(=O)c2cc(Cn3c[n+](Cc4ccc5ccccc5c4)c4ccccc43)ccc21	39.9%
Cc1cc2c(c(C)n1)CN(C(=O)Nc1nc(-c3cncs3)ccc1N)C2	89.3%
CC(C)n1cc(C2=C(c3cccc4ccccc34)C(=O)NC2=O)c2cc(Br)ccc21	76.1%
Oc1c(Cl)cc(Cl)c2ccc(CN3CCNCC3)nc12	34.4%
CCN1CCN(c2cc(C(=O)Nc3cccc(Nc4ccc5c(OC)cccc5n4)c3)cc(C(F)(F)F)c2)CC1	-45.3% (active)
C#CCOc1ccc(C2=NN(C)C3N=C(Cl)c4ncn(C)c4N23)cc1OCC#C (stereo not given)	98.5%
CC(C)=CC(=O)C1C(=O)c2ccccc2C1=O	93.4%
COc1cc(NC(=O)c2cncnc2Nc2ccc3c(ccn3Cc3cccc(F)c3)c2)cc(OC)c1	28.2%
CCCC[N+]1(C)CCN=C1Cc1ccccc1 (stereo not given)	100%
O=C(COc1ccc(/C=C2\Oc3ccccc3C2=O)cc1)Nc1nccs1	75.6%
CN1CCN(Cc2ccc(NC(=O)c3cncc(C#Cc4c(N)ncc5cc(F)ccc45)c3)cc2C(F)(F)F)CC1	-75.9% (active)
Nc1cc(-c2ccc(Cl)cc2)nn1-c1nc(-c2ccc(Br)cc2)cs1	89.8%
O=c1c(Cc2ccc(F)cc2)cc(-c2ccccc2)nn1C/C(=N/O)c1ccccc1	26.2%

The compounds below were run on HCT-116 colon in the same assay as above. Settings: 10 µM unless noted.

Structure (SMILES)	growth
COc1cccc(C2C3=C(COC3=O)N(CCO)c3cc4c(cc32)OCCO4)c1 (stereo not given)	3.53% (active)
CCN=c1sc2c(n1NC(=O)c1cc3ccc1CCc1ccc(cc1)CC3)C(=O)c1ccccc1C2=O	-50.9% (active)
COc1cccc(/C=C/C(=O)/C=C(/C=C/c2cccc(OC)c2OC)OB(F)F)c1OC	8.38% (active)
COc1ccc(Nc2nccc(Nc3ccc4[nH]ncc4c3)n2)cc1	19.3%
O=c1n(C2OC(CO)C(O)C2O)ccc2nccn12 (stereo not given)	112%
C=CCn1c(SCC(=O)Nc2ccc(C(=O)/C=C/c3ccc(Cl)cc3)cc2)nnc1-c1ccc(Cl)c(Cl)c1	-71.5% (active)
NCCNc1ccc([N+](=O)[O-])cc1	98.8%
O=C1CC2C=CCN2C=C1NC(=O)c1ccccc1 (stereo not given)	93.6%
O=C(/C=C/c1ccc(Cl)cc1)c1ccc(Nc2ccnc3cc(Cl)ccc23)cc1	16.9%
COc1cccc(-c2nn(-c3ccccc3)cc2-c2ccnc(-c3cccnc3)c2)c1	85.7%
Cc1nc2sc(C(=O)Nc3ccccc3)c(N)c2cc1C(O)c1ccccc1 (stereo not given)	11.8%
COC(=O)c1c(C(=O)OC)c2ccc3c4ncccc4ccc3n2c1C(=O)c1ccc(C)cc1	95.6%
CN1CCN(Cc2ccc(NC(=O)c3cncc(C#Cc4c(N)ncc5ccccc45)c3)cc2C(F)(F)F)CC1	-96.5% (active)
O=C(NCCN1CCOCC1)c1cncnc1Nc1ccc2c(ccn2Cc2ccccn2)c1	105%
CCCCCCCCOC(=O)c1c(C)[nH]c(/C=C2\N=C(c3ccc[nH]3)C=C2OC)c1C	-83.5% (active)
COc1ccc(Nc2nc(Nc3cc(C)[nH]n3)c3cc(OC)c(OC)cc3n2)cc1	-54.4% [20 µM] (active)
O=C1c2c(c3c4cccnc4[nH]c3c3ccc4ccccc4c23)C(=O)N1O	26.5%
CCOC(=O)c1c2c(n3ccc(NC(=O)CCN4CCCC4)cc13)C(=O)c1ncccc1C2=O	-82.8% (active)
COC(=O)c1c(C)nc(C)c2c1C(=O)C(Br)=C(NCCN1CCOCC1)C2=O	67.4%
CCN1C(=O)N(CC)C2C1NC(=S)N2/N=C/C=C/c1ccccc1 (stereo not given)	5.71% (active)

Structure (SMILES)	growth
COCCNC(=O)Cc1cc(-c2ccc(Cl)cc2)n(-c2ccccc2)c1C	80.4%
Cc1nn(C)c2ncnc(Nc3ccccc3Br)c12	110%
CCOC(=O)c1cnc2sc(-c3ccc(OC)cc3)nc2c1Cl	87.8%
C=C(CNCCO)[C@@H]1CC[C@]2(CO)CC[C@]3(C)[C@H](CC[C@@H]4[C@@]5(C)CCC(NCCO)C(C)(C)[C@@H]5CC[C@]43C)[C@@H]12 (stereo not given in full)	44.3%
O=C1c2c(c3c4cc(F)ccc4oc3c3[nH]c4ccccc4c23)C(=O)N1O	23.4%
Cc1nn(-c2ccccc2)c(Oc2ccccc2)c1/C=N/NC(=O)Cn1c(=O)sc2ccccc21	38.1%
O=S(=O)(Nc1ccc(Br)cc1)c1ccc(-c2cnc(C3CC3)o2)cc1	18.7%
O=C1c2ccccc2C(=O)c2cc(Cn3c[n+](Cc4ccc5ccccc5c4)c4ccccc43)ccc21	41.2%
Cc1cc2c(c(C)n1)CN(C(=O)Nc1nc(-c3cncs3)ccc1N)C2	92.3%
CC(C)n1cc(C2=C(c3cccc4ccccc34)C(=O)NC2=O)c2cc(Br)ccc21	35.4%
Oc1c(Cl)cc(Cl)c2ccc(CN3CCNCC3)nc12	32.6%
CCN1CCN(c2cc(C(=O)Nc3cccc(Nc4ccc5c(OC)cccc5n4)c3)cc(C(F)(F)F)c2)CC1	24.3%
C#CCOc1ccc(C2=NN(C)C3N=C(Cl)c4ncn(C)c4N23)cc1OCC#C (stereo not given)	93.3%
CC(C)=CC(=O)C1C(=O)c2ccccc2C1=O	103%
COc1cc(NC(=O)c2cncnc2Nc2ccc3c(ccn3Cc3cccc(F)c3)c2)cc(OC)c1	44.5%
CCCC[N+]1(C)CCN=C1Cc1ccccc1 (stereo not given)	101%
O=C(COc1ccc(/C=C2\Oc3ccccc3C2=O)cc1)Nc1nccs1	94.5%
CN1CCN(Cc2ccc(NC(=O)c3cncc(C#Cc4c(N)ncc5cc(F)ccc45)c3)cc2C(F)(F)F)CC1	-78.7% (active)
Nc1cc(-c2ccc(Cl)cc2)nn1-c1nc(-c2ccc(Br)cc2)cs1	94.4%
O=c1c(Cc2ccc(F)cc2)cc(-c2ccccc2)nn1C/C(=N/O)c1ccccc1	35.1%

— PubChem BioAssay (NCI)
